# Reference: the supplement of paper PMC4466140
# Experiments:
# Assay in all cases: SPOT peptide array binding signal intensity (averaged, normalized) (arbitrary units (background-subtracted, floor 0; scale differs between SH3 domains)); higher = stronger binding of the SH3 domain to the peptide
# CaNbp2 = target: CaNbp2
# Method in brief: (§1)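 The binding signal is the normalized, background-subtracted spot intensity averaged over replicates; its arbitrary units differ between domains. It was obtained by incubating 10 μg/ml GST-fused SH3 domains from four yeast species overnight at 4°C in TBS-based blocking buffer on cellulose membranes with synthetic 15-mer peptides, cysteines replaced by serines, then detecting with anti-GST antibody, HRP anti-mouse secondary and luminol.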
# CaRvs167 = target: CaRvs167
# Method in brief: as §1
# CaRvs167-3 = target: CaRvs167-3
# Method in brief: as §1
# CaSho1 = target: CaSho1
# Method in brief: as §1
# CaSla1-D1-D2 = target: CaSla1-D1-D2
# Method in brief: as §1
# CaSla1-D3 = target: CaSla1-D3
# Method in brief: as §1
# ScAbp1 = target: ScAbp1
# Method in brief: as §1
# ScBbc1 = target: ScBbc1
# Method in brief: as §1
# ScBem1-D1 = target: ScBem1-D1
# Method in brief: as §1
# ScBzz1-D1 = target: ScBzz1-D1
# Method in brief: as §1
# ScBzz1-D2 = target: ScBzz1-D2
# Method in brief: as §1
# ScCyk3 = target: ScCyk3
# Method in brief: as §1
# ScFus1 = target: ScFus1
# Method in brief: as §1
# ScHof1 = target: ScHof1
# Method in brief: as §1
# ScHse1 = target: ScHse1
# Method in brief: as §1
# ScLsb1 = target: ScLsb1
# Method in brief: as §1
# ScLsb2 = target: ScLsb2
# Method in brief: as §1
# ScLsb3 = target: ScLsb3
# Method in brief: as §1
# ScLsb4 = target: ScLsb4
# Method in brief: as §1
# ScMyo3 = target: ScMyo3
# Method in brief: as §1
# ScMyo5 = target: ScMyo5
# Method in brief: as §1
# ScNbp2 = target: ScNbp2
# Method in brief: as §1
# ScPex13 = target: ScPex13
# Method in brief: as §1
# ScRvs167 = target: ScRvs167
# Method in brief: as §1
# ScSho1 = target: ScSho1
# Method in brief: as §1
# ScSla1-D1-D2 = target: ScSla1-D1-D2
# Method in brief: as §1
# ScSla1-D3 = target: ScSla1-D3
# Method in brief: as §1
# SpAbp1-D1 = target: SpAbp1-D1
# Method in brief: as §1
# SpBbc1 = target: SpBbc1
# Method in brief: as §1
# SpBzz1-D1 = target: SpBzz1-D1
# Method in brief: as §1
# SpBzz1-D2 = target: SpBzz1-D2
# Method in brief: as §1
# SpCyk3 = target: SpCyk3
# Method in brief: as §1
# SpHof1 = target: SpHof1
# Method in brief: as §1
# SpHof1-2 = target: SpHof1-2
# Method in brief: as §1
# SpHof1-3 = target: SpHof1-3
# Method in brief: as §1
# SpHse1 = target: SpHse1
# Method in brief: as §1
# SpLsb1 = target: SpLsb1
# Method in brief: as §1
# SpLsb4 = target: SpLsb4
# Method in brief: as §1
# SpMyo1 = target: SpMyo1
# Method in brief: as §1
# SpNbp2 = target: SpNbp2
# Method in brief: as §1
# SpPex13 = target: SpPex13
# Method in brief: as §1
# SpRvs167 = target: SpRvs167
# Method in brief: as §1
# SpSla1-D1-D2 = target: SpSla1-D1-D2
# Method in brief: as §1
# SpSla1-D3 = target: SpSla1-D3
# Method in brief: as §1
binder,measurement,setting,value
TIRRRAPLSLLESHT,SPOT peptide array binding signal intensity,CaNbp2,3410
same,SPOT peptide array binding signal intensity,CaRvs167,19.3
same,SPOT peptide array binding signal intensity,CaRvs167-3,28.2
same,SPOT peptide array binding signal intensity,CaSho1,608
same,SPOT peptide array binding signal intensity,CaSla1-D1-D2,133
same,SPOT peptide array binding signal intensity,CaSla1-D3,≤ 0
same,SPOT peptide array binding signal intensity,ScAbp1,97
same,SPOT peptide array binding signal intensity,ScBbc1,16.5
same,SPOT peptide array binding signal intensity,ScBem1-D1,22.5
same,SPOT peptide array binding signal intensity,ScBzz1-D1,11.5
same,SPOT peptide array binding signal intensity,ScBzz1-D2,29.5
same,SPOT peptide array binding signal intensity,ScCyk3,57.5
same,SPOT peptide array binding signal intensity,ScFus1,731
same,SPOT peptide array binding signal intensity,ScHof1,3.5
same,SPOT peptide array binding signal intensity,ScHse1,2020
same,SPOT peptide array binding signal intensity,ScLsb1,2
same,SPOT peptide array binding signal intensity,ScLsb2,≤ 0
same,SPOT peptide array binding signal intensity,ScLsb3,272
same,SPOT peptide array binding signal intensity,ScLsb4,8
same,SPOT peptide array binding signal intensity,ScMyo3,≤ 0
same,SPOT peptide array binding signal intensity,ScMyo5,1
same,SPOT peptide array binding signal intensity,ScNbp2,1320
same,SPOT peptide array binding signal intensity,ScPex13,1
same,SPOT peptide array binding signal intensity,ScRvs167,48.5
same,SPOT peptide array binding signal intensity,ScSho1,1070
same,SPOT peptide array binding signal intensity,ScSla1-D1-D2,337
same,SPOT peptide array binding signal intensity,ScSla1-D3,0.5
same,SPOT peptide array binding signal intensity,SpAbp1-D1,508
same,SPOT peptide array binding signal intensity,SpBbc1,1
same,SPOT peptide array binding signal intensity,SpBzz1-D1,106
same,SPOT peptide array binding signal intensity,SpBzz1-D2,≤ 0
same,SPOT peptide array binding signal intensity,SpCyk3,2
same,SPOT peptide array binding signal intensity,SpHof1,148
same,SPOT peptide array binding signal intensity,SpHof1-2,3.5
same,SPOT peptide array binding signal intensity,SpHof1-3,504
same,SPOT peptide array binding signal intensity,SpHse1,598
same,SPOT peptide array binding signal intensity,SpLsb1,3
same,SPOT peptide array binding signal intensity,SpLsb4,135
same,SPOT peptide array binding signal intensity,SpMyo1,≤ 0
same,SPOT peptide array binding signal intensity,SpNbp2,350
same,SPOT peptide array binding signal intensity,SpPex13,7
same,SPOT peptide array binding signal intensity,SpRvs167,6.33
same,SPOT peptide array binding signal intensity,SpSla1-D1-D2,5
same,SPOT peptide array binding signal intensity,SpSla1-D3,4.5
